Assay outcomes deposited in PubChem BioAssay by National Center for Advancing Translational Sciences (NCATS).
The sample as a whole holds a higher share of hits than the screen did.
KDM5B inhibitor: Primary screen for KDM5B Histone Demethylases FDH-coupled qHTS. 2.6% of 220,000 active. KDM5B demethylase, FDH-coupled NADH fluorescence (FDH is formaldehyde dehydrogenase). AID 1347165, 2019. Lysine-specific demethylase 5B (Homo sapiens), Q9UGL1. Potency, µM (titrated, usually from 57.7 µM), most hits filed as inhibitors; active means well fitted inhibition curve with a large enough effect; further: nearly all actives have a fitted effect of over 70% in size
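KDM5BΔAP (200 nM final) in 50 mM HEPES pH 7.5, 0.01% Tween-20 was preincubated 10 min at RT with compound over a concentration range. Substrate mix (H3K4me3 12.5 µM, α-KG 25 µM, Fe²⁺, ascorbate, NAD⁺, FDH) was added, and NADH fluorescence change over 30 min gave dose-response curves.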
Each line names hits and unclear results; the compound was inactive in the other large screens; ! = not confirmed by another sample.

c1ccc(-c2nc3ncccc3[nH]2)nc1	KDM5B inhibitor 32µM!
COC(=O)c1cc(C2CC2)nc2c1c(C)nn2CC(=O)NC(C)C	none
CC(C)c1ccc(CC(=O)N2CCCc3ncc(C(=O)N4CCCC[C@@H]4Cc4ccccc4)cc32)cc1	none
Cc1nc(CN2Cc3nc(Oc4ccccc4)ccc3OCC2=O)cs1	none
CC1CCN(CCNC(=O)c2cc3cn(C(C)C)cc3s2)CC1	KDM5B inhibitor 14µM
O=C(c1ccccn1)N1CCN(Cc2ccc(=O)n(CC3CC3)c2)CC1	KDM5B inhibitor 16µM
CCCn1c(C(O)(c2nc3ccccc3n2CCC)C(F)(F)F)nc2ccccc21	none
CCCc1noc(-c2ccn3c(CNC(=O)c4cc(Cl)ccc4F)nnc3c2)n1	none
CC(=O)CC1(O)C(=O)Nc2ccc(F)cc21 (centres undefined)	none
Cc1noc(C)c1-c1cc2c(cc(C)n2C)c(-c2cccnc2)n1	KDM5B inhibitor 35.5µM
COc1ccc(C(=O)Nc2cccc(NC(C)=O)c2)cc1Br	none
COc1ccc(Nc2ccc3ncn(-c4ccccc4)c(=O)c3n2)cn1	none
COCCOC1CCOC2(CCN(C(=O)c3sccc3C)CC2)C1 (centres undefined)	none
Cc1ncsc1C(=O)N1CCc2c(n(Cc3cccnc3)n(CCc3ccccc3)c2=O)C1	none
O=C(Cn1nc(-c2ccccc2)c2ccccc2c1=O)N1CCOCC1	none
O=C1[C@@H]2C[C@@H](CN2Cc2nccs2)Oc2ccccc2N1Cc1ccc(OC(F)(F)F)cc1	KDM5B inhibitor 28µM
Cc1nc(CSc2ccccc2C(=O)N2CC=C(c3ccccc3)CC2)cs1	none
COc1ccccc1C(=O)NC1CCN(c2cn[nH]c(=O)c2)CC1	none
CCOc1ccccc1C(=O)NC1CCN(c2cc(-c3ccc(OC)cc3)[nH]n2)C1 (centres undefined)	KDM5B inhibitor 13µM
CCCc1nc(C(=O)NCc2nc(C)cc(C(F)(F)F)n2)cs1	none
Cc1cc(Cn2cc3c4c(cccc42)[C@H](CC(C)C)N[C@H](C(=O)NC2CCCC2)C3)no1	none
COc1cc(-c2onc(C)c2C(=O)NCCSC)cc(OC)c1OC	KDM5B inhibitor 32µM
CCC(C)NC(=O)/C(C#N)=C/c1c(C)[nH]c2ccccc12 (centres undefined)	none
Cc1cn2nc(C(=O)NC3CCC(C)CC3)cc2c(N2CCCC2)n1 (centres undefined)	KDM5B inhibitor 28µM
CCn1cc(C(=O)N2CCC3(CC2)CN(C2CCC2)CC3CO)cn1 (centres undefined)	KDM5B inhibitor 10µM
Cc1nn2c(c1-c1ccccc1OCc1ccccc1)N(C(=O)Cc1ccccn1)CCC2	none
O=C(O)c1ccc(-c2nc3ncccc3[nH]2)cc1	KDM5B inhibitor 28µM!
N#Cc1ccccc1COc1ccccc1C(N)=O	none
O=c1c2nc(-c3cccc(O)c3)ccc2ncn1Cc1ccccn1	none
O=C(O)CCC(=O)N1Cc2[nH]cnc2C[C@H]1c1nc(-c2ccc(OC(F)(F)F)cc2)no1	none
O=C(NCCN1CCCCCC1)c1n[nH]c(=O)c2ccccc12	none
COc1ncc(-c2cc(C(=O)NCc3c(C)cc(C)[nH]c3=O)c3c(c2)N(C(C)C)CCO3)cn1	none
Cc1oc2cc(OCC(=O)Nc3ccc4c(c3)OCO4)ccc2c(=O)c1-c1ccccc1	none
COC(=O)c1c(C)[nH]c(C(=O)C(C)Nc2cc(OC)cc(OC)c2)c1C (centres undefined)	none
COc1ccc(-c2noc(C(=O)N3CCCC3)c2[C@H](C)O)cc1	none
CN1CCCC1CNC(=O)Cc1cn(C)c2ccccc12 (centres undefined)	none
Cc1ccc(CNC(=O)c2c(-c3ccc(F)cc3F)noc2C)o1	none
O=C1CCN(Cc2ccc(F)cc2F)CCCC(c2nc(-c3cccnc3)no2)CCN1 (centres undefined)	none
Cc1ccc(NC(=O)CCc2c[nH]c3ccccc23)cc1	none
Cc1nn2c(c1-c1ccccc1Oc1ccccc1)N(C(=O)c1ccnn1C)CCC2	none
COC(=O)c1ccc(/C=C2\Oc3cc(OC(=O)C(C)(C)C)ccc3C2=O)cc1	none
COC(=O)CNC(=O)c1ccc2nccn2c1	KDM5B inhibitor 112µM
CN(C)[C@H]1CN(C(=O)c2cccc(NCc3ccc(F)cc3)c2)C[C@@H]1O	none
O=C(c1cnn(-c2ccccc2)c1)N1CC[C@H](N2CCOCC2)[C@H](CCCO)C1	none
CC(C)C(NC(=O)C1O[C@@H]2OC(C)(C)O[C@@H]2[C@H]2OC(C)(C)O[C@@H]12)C(=O)O (some centres undefined)	none
CC(c1nnc(-c2cccs2)o1)N(C)Cc1ccccc1F (centres undefined)	none
NNc1ccccc1[N+](=O)[O-]	none
CCN1CCN(C(=O)c2cccs2)CC1	none
C/C=C/C=C/C(=O)NC(C)c1cc(F)ccc1F (centres undefined)	none
CN1CCN(C(C(=O)O)c2cn(CC(=O)O)c3cc(Cl)ccc23)CC1 (centres undefined)	none
CN(Cc1ccccc1C(F)(F)F)C(=O)Cc1ccc(F)cc1	none
CCOc1cc(=O)n2c(c1C(=O)Nc1ccc3c(c1)OCO3)CCCC2	none
CC(=O)Nc1cccc(-c2cc(C(=O)NCc3c(C)cc(C)[nH]c3=O)c3c(c2)N(C(C)C)CCO3)c1	KDM5B inhibitor 28µM
COc1ccc(OC)c(CN2CCCn3nc(C)c(-c4ccccc4OCc4ccccc4)c32)c1	KDM5B inhibitor 28.2µM
C=CCOc1cccc(NC(=O)C2CCCCC2)c1	none
CCC1(CO)CCCN(Cc2ccc3c4c(cccc24)C(=O)OC3)C1 (centres undefined)	KDM5B inhibitor 11µM
O=C(NCc1ccccn1)c1ccc(C2CCCCC2)cc1	none
O=C(c1ccc(N2CC[C@H](O)C2)nc1)N1CCC(N2CCOCC2)CC1	KDM5B inhibitor 25µM
COc1ccc(OC)c(CN2CCCn3nc(C)c(-c4ccnn4C(C)C)c32)c1	none
Cc1ccc(C)c(C(=O)NCc2nnc3cc(-c4nc(C)no4)ccn23)c1	KDM5B inhibitor 25.1µM
O=C(N1CCCCC1)N1CCN(c2cc(Cl)ncn2)C(=O)C1	none
CC(=O)c1ccc(OCC(=O)NC2CCc3ccccc32)cc1 (centres undefined)	none
COc1cccc(-c2cc(=O)n3[nH]c(C(F)(F)F)nc3n2)c1	none
O=C(Nc1cnc2ccccc2c1)c1ccc(Cl)cc1Cl	none
COCCN1C(=O)CC[C@]2(C(=O)NCc3ccccc3Cl)CCCC[C@@H]12	none
CC(=O)C(Cc1ccc(Br)cc1)C(=O)c1ccccc1 (centres undefined)	none
CN1CCc2c([nH]c3ccccc23)C12CCN(C(=O)c1cc(CN3CCOCC3)on1)CC2	none
CC(c1ccccc1)N(C)C(=O)c1nn(C)c(=O)c2ccccc12 (centres undefined)	none
Cc1ccc(NC(=O)COC(=O)COc2ccc(C3SCCCS3)cc2)c(Cl)c1	none
CCn1cc(CN2CCN(C(=O)c3cccs3)CC2)ccc1=O	KDM5B inhibitor 11µM
O=C(CSc1nc2cc(S(=O)(=O)N3CCOCC3)ccc2o1)N1CCOCC1	none
COc1ccc(OCCC(=O)Nc2cccc3cccnc23)cc1	none
CC1=C(C(=O)OC(C)C)C(c2cccc(F)c2)N2C(CC(=O)NCc3ccco3)=CSC2=N1 (centres undefined)	none
CN(Cc1ccccc1)C(=O)c1nc2ccccn2c1CNCCOc1cccnc1	none
CN(C)CCCNC(=O)COc1ccc(-c2nn(C)c(=O)c3ccccc23)cc1	none
CCN1CCCC1CNCc1cccs1 (centres undefined)	none
Cc1nc2c(c(=O)n1C)CCN(C(=O)NCc1ccco1)CC2	none
CC(=O)Nc1cccc(-c2ccc3ncn(Cc4ccccn4)c(=O)c3n2)c1	none
Cc1ccc(NC(=O)N2CCN(S(=O)(=O)c3cc4c(cc3Cl)NC(=O)C(C)O4)CC2)cc1C (centres undefined)	none
CN(C)C(=O)Cc1c[nH]c2ncc(-c3cnn(C)c3)cc12	KDM5B inhibitor 39.8µM
